# Laboratory results from PubChem BioAssay (NCI).
# About 83,000 compounds went through this panel and 20% of them were active in at least one assay; those are over-represented in the sample as a whole.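 Step 1: grow cells in 96-well plates. Step 2: add test compound at a single concentration. Step 3: incubate 48 h. Step 4: record percent growth.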 Unmarked numbers belong to inactive results. Activity calls are given as the source filed them. The calls were made as follows: active = growth percent below 10; inactive = the rest.
# Assays:
# Assay in all cases: NCI-60 one-dose screen, 48 h (100 = growth as untreated, 0 = no growth, -100 = all killed)
# Conditions in all cases: 10 µM unless noted
# [1] = test system: SR leukemia
# [2] = test system: RPMI-8226 leukemia
# [3] = test system: OVCAR-8 ovarian
# [4] = test system: OVCAR-5 ovarian
# [5] = test system: OVCAR-4 ovarian
# [6] = test system: SK-OV-3 ovarian
# [7] = test system: IGROV1 ovarian
# [8] = test system: OVCAR-3 ovarian
# [9] = test system: HS 578T breast
# [10] = test system: NCI/ADR-RES ovarian
SMILES,growth [1],growth [2],growth [3],growth [4],growth [5],growth [6],growth [7],growth [8],growth [9],growth [10]
O=S(=O)(NCCNc1nccc(-c2c(-c3cccc(F)c3)nc3occn23)n1)c1ccc(Br)cc1,65.6%,62.3%,80.2%,93.8%,93.9%,99.8%,57.7%,90.1%,74.6%,89.8%
COc1ccc(-c2nc(/C=C3\SC(=NCc4ccccc4)NC3=O)c3ccccn23)cc1,3.32% (active),-3.83% (active),-24.6% (active),-15% (active),-71.9% (active),-46.7% (active),-44.7% (active),-88.5% (active),-35.3% (active),-4.46% (active)
O=C(CSc1nnc2n1S(=O)(=O)c1ccccc1N2c1ccccc1)Nc1nc2ccc(F)cc2s1,62.9%,76.5%,84.9%,94.7%,99.5%,108%,34.7%,106%,101%,92.8%
Cn1c(=O)c2c(nc(NC3=NS(=O)(=O)c4ccccc43)n2CC(=O)N2CCc3ccccc32)n(C)c1=O,124%,108%,98.9%,101%,107%,101%,94.7%,110%,97%,91.8%
O=c1c2cc(-c3ccccc3)sc2nc2sc(-c3ccccc3)nn12,99.1%,92.4%,104%,115%,105%,108%,109%,108%,96%,107%
Cc1nc2c(=O)[nH]c(SCC(=O)Nc3cccc(F)c3)nc2[nH]c1=O,132%,110%,103%,103%,101%,115%,108%,111%,101%,107%
C=CCn1c(SCC(=O)Nc2ccc(C(=O)/C=C/c3cc4cc(OC)ccc4nc3Cl)cc2)nnc1-c1ccc(Br)cc1,58.4%,-19.8% (active),79.8%,99.2%,84.8%,95.7%,78.4%,97.4%,89.2%,92.3%
CCN(CC)CCOc1ccc(-c2c(-c3ccccc3)c(=O)oc3ccccc23)cc1,93.6%,90.9%,90.6%,95.6%,94.2%,79.1%,95.5%,104%,71.2%,84.8%
N#CC1=C(c2ccc(Cl)cc2)Nc2c(c(-c3ccc(Cl)cc3)nn2-c2ccccc2)C12C(=O)Nc1ccc(Cl)cc12 (stereo not given),14.1%,27.9%,49.2%,71.6%,41.8%,86.5%,36.7%,55.3%,57.1%,52.8%
CS(=O)(=O)Nc1cc(-c2ccc3ncnc(Nc4c(Cl)ccc5c4OCO5)c3c2)cnc1Cl,-8.28% (active),-19.7% (active),8.87% (active),-28.6% (active),8.29% (active),-10.2% (active),-53.5% (active),-64.5% (active),-16.2% (active),3.66% (active)
Brc1c2c(c(Br)c3ccccc13)CCCC2,99%,100%,91%,104%,112%,89.5%,98.1%,110%,95.5%,107%
C/C(=N\NC(=O)c1ccccc1O)c1cccc(/C(C)=N/NC(=O)c2ccccc2O)n1,16.6%,41.4%,32.3%,78.9%,35.4%,45.6%,61.8%,9.77% (active),69.3%,59.1%
CN(C)CCNc1nc2c3cc(Cl)ccc3nn2c2ccccc12,16.9%,50.8%,36.1%,65.7%,55.6%,57.4%,39.2%,57.8%,68.8%,36.5%
CCOC(=O)c1[nH]c(=O)c2c(C)nc(-c3ccccc3)cc2c1O,97%,93.8%,109%,106%,117%,108%,1.43% (active),105%,98.4%,103%
CCCCOC(=O)OCc1cc(=O)c(O)co1,104%,106%,102%,102%,104%,105%,110%,114%,101%,108%
CCOC(=O)C#Cc1c(C(=O)OCC)nnn1[C@@H]1O[C@H](CO)[C@H]2OC3(CCCCC3)O[C@H]21,-8.98% (active),14.2%,95.3%,105%,56%,98.1%,96%,4.07% (active),89.7%,100%
O=C(/C=C/c1ccccc1)c1cccc(OCCCOc2cccc(C(=O)/C=C/c3ccccc3)c2)c1,5.29% (active),-25.7% (active),73.8%,111%,92.5%,109%,85.1%,78.8%,113%,96.4%
O=[N+]([O-])C1C(c2ccccc2)C12c1ccccc1-c1ccccc12 (stereo not given),-14.8% (active),-17.3% (active),-28% (active),23.9%,57.2%,2.18% (active),20.5%,-31.2% (active),38.6%,-27.4% (active)
CC(C)n1cnc2c(=S)nc[nH]c21,74.8%,72.9%,109%,121%,124%,-99.9% (active),114%,105%,108%,133%
O=C(CSc1nc2ccc([N+](=O)[O-])cc2[nH]1)Nc1cccc(C(F)(F)F)c1,14.5%,-11.8% (active),13.8%,63.5%,12%,27.1%,41%,20.7%,24.8%,21.9%
CN(C)CCNC(=O)c1cccc(-c2cnc3ccc(-c4ccc5c(c4)OCO5)nn23)c1,-2.23% (active),75.8%,88.6%,89.3%,67.2%,61.1%,30.6%,76.9%,80.1%,85.8%
O=C(Nc1cc(Cl)ccc1O)c1ccc(Nc2ccnc(C(F)(F)F)c2)cc1,23.7%,-6.66% (active),51.8%,86.4%,43.3%,64.1%,36%,14.3%,49.9%,35.1%
CCOC(=O)c1ccc2[nH]c(O)c(C(=Nc3ccc(N(C)C(=O)CN4CCN(C)CC4)cc3)c3ccccc3)c2c1,-20.7% (active),-28.2% (active),-11.9% (active),-14% (active),-71.1% (active),-20.3% (active),-33.6% (active),-76.5% (active),-5.29% (active),53.1%
O=C(Nn1c2c(sc1=NCc1ccccc1)C(=O)c1ccccc1C2=O)c1cc2ccc1CCc1ccc(cc1)CC2,48.3%,59%,46.3%,118%,47.7%,72.9%,53%,51.1%,72.2%,64.3%
O=Nc1c(-c2c(O)[nH]c3ncccc23)[nH]c2ccccc12,32.8%,69.5%,79.6%,67.7%,66.7%,6.5% (active),-25.3% (active),69.3%,-9.72% (active),71.8%
Cc1ccc(/C=N/Nc2nc(Nc3ccccc3)nc(-n3nc(C)cc3C)n2)cc1,36.2%,32.9%,21.6%,59.5%,27.6%,69.3%,5.33% (active),14.3%,78.9%,13.1%
c1cc2[nH]ncc2cc1-c1nc2ccc3[nH]ncc3c2c2c1CCCC2,-13.7% (active),19.8%,17.4%,32.5%,39.9%,-25.1% (active),8.59% (active),28%,6.02% (active),26.6%

SMILES,growth [1],growth [2],growth [3],growth [4],growth [5],growth [6],growth [7],growth [8],growth [9],growth [10]
Cc1nc(-c2ccccc2)cc2c(O)c(C(=O)NN)[nH]c(=O)c12,106%,103%,106%,110%,112%,103%,7.89% (active),105%,109%,118%
CCN(c1ccc(Cl)cc1)c1nc(-c2ccc([N+](=O)[O-])cc2)cs1,83.4%,91.5%,103%,103%,92.7%,95.7%,73%,102%,87%,101%
O=C1/C(=C/c2ccc(F)cc2)COc2ccc(O)c(O)c21,18.9%,-2.78% (active),6.23% (active),1.54% (active),43%,69.1%,-21.8% (active),-2.58% (active),21.5%,1.04% (active)
O=C(O)CCCN1C(=O)/C(=C/C(Cl)=C/c2ccccc2)SC1=S,13%,-13.1% (active),19.1%,59%,46.8%,110%,7.37% (active),13.6%,31.6%,3.81% (active)
CCCCCOc1ccc(C(=O)/C(Br)=C/C(=O)O)cc1,91.9%,77.8%,114%,108%,105%,109%,85.6%,100%,102%,95%
Clc1ccc(Nc2nnc(COc3ccccc3)c3ccccc23)cc1,-20.6% (active),-25.3% (active),5.02% (active),23.1%,18.1%,9.17% (active),16.1%,-35.1% (active),14.4%,-1.13% (active)
Cn1cc(-c2csc(-c3ccc(Cl)cc3)n2)c2cccnc21,0.516% [100 µM] (active),-24.4% [100 µM] (active),13.5% [100 µM],-49.3% [100 µM] (active),-28.1% [100 µM] (active),-57.1% [100 µM] (active),-21.5% [100 µM] (active),-75.7% [100 µM] (active),9.04% [100 µM] (active),-35.5% [100 µM] (active)
CC/C(=C(/c1ccc(Cl)cc1)c1ccc(OCCN2CCCC2)cc1)c1ccc(OC)cc1,-16.1% (active),12.2%,69.4%,72.9%,72.6%,101%,81.8%,78.7%,100%,66.7%
COc1cc(CNS(=O)(=O)c2ccc(C)cc2)ccc1OCc1cn(-c2ccc(F)cc2)nn1,78.9%,61.1%,95.5%,102%,72.2%,85.2%,94.1%,91.1%,97.8%,85.8%
O=C(CCc1nnc(Cn2cnc3nc[nH]c3c2=O)o1)c1nc2ncccc2[nH]1,100%,99.6%,100%,100%,99.4%,107%,102%,104%,93.2%,100%
CC(C)N1CCN(Cc2ccc3c(NNC(=O)c4ccccc4)nc4cc(F)ccc4n23)CC1,8.09% (active),26.5%,17.9%,59.6%,21.2%,35%,21.4%,39.8%,75.8%,6.16% (active)
CC(C)N1CN2C(=S)NC3C2N(C1)C(=S)N3C (stereo not given),88.6%,91.7%,102%,107%,117%,109%,103%,103%,95.6%,106%
CC1=Nc2cnc(Nc3ccc(OCCN4CCCC4)cc3)nc2Nc2ccccc21,58.1%,78%,80.6%,74%,62.9%,43.8%,23.1%,76.4%,41.5%,82.7%
O=C1COCCN1c1ccc(Nc2nc(Cl)nc(OCc3cn(Cc4ccccc4)nn3)n2)cc1,8.29% (active),67.9%,79.6%,105%,83%,88.8%,62.6%,89.4%,85.3%,101%
S=C(Nc1ccc(-c2nc(N3CCOCC3)c3cccn3n2)cc1)Nc1cccnc1,36.7%,19%,14.8%,35.2%,43.2%,21.5%,11%,39.6%,12.8%,26.3%
C/C(=C(/c1ccc(Cl)cc1)c1ccc(OCCN2CCCC2)cc1)c1ccc(Cl)cc1,4.02% (active),57.8%,88.8%,88.9%,95.1%,108%,81.1%,88.3%,90.9%,90.4%
O=C(c1ccc(-c2nc(CSc3nc4ccccc4s3)no2)cc1)N1CCSCC1,43%,47.2%,43%,117%,69.5%,72.6%,77.6%,78.8%,106%,52.7%
O=C1c2ccc3c4ccc5c6c(ccc(c7ccc(c2c37)C(=O)N1CCC[P+](c1ccccc1)(c1ccccc1)c1ccccc1)c64)C(=O)N(CCC[P+](c1ccccc1)(c1ccccc1)c1ccccc1)C5=O,35.9%,21.3%,50.4%,74.1%,75.9%,91.7%,29.6%,37.4%,81.2%,97.2%
Cc1nc2ncnc(Cl)c2[nH]1,98.3%,82.4%,95.4%,109%,106%,105%,106%,108%,110%,108%
CCOC(=O)c1c(C)nc2c(c1N)CC(=O)N2Cc1cc(F)cc(Cl)c1,75.3%,71.7%,95.9%,97.5%,67.5%,115%,102%,93.8%,108%,81.2%
COC(=O)c1n[nH]c2ccc3nc(-c4cn[nH]c4C(F)(F)F)c4c(c3c12)CCCC4,11.9%,57.5%,34.6%,70.2%,62.5%,15.3%,19.5%,56.4%,9.88% (active),83.7%
O=c1oc2ccc([N+](=O)[O-])cc2cc1Br,85%,107%,100%,109%,109%,106%,119%,111%,106%,108%
CC1(c2ccccc2O)NN=C(/N=C/c2cccc([N+](=O)[O-])c2)N1C(Cc1c[nH]c2ccccc12)C(=O)O (stereo not given),87.7%,81.3%,88.7%,106%,90.2%,61.3%,62%,95%,95.8%,97.1%
CN1CCN(c2ccc(NC(=O)c3cncnc3Nc3ccc(OCc4ccccn4)c(Cl)c3)cc2)CC1,4.59% (active),23.3%,15.2%,46.4%,61.8%,99.4%,79.4%,70.6%,67.4%,70.5%
COc1ccc(C(=O)Nc2cccc(C3CC(=O)c4c(cc(OC)c(OC)c4OC)O3)c2)cc1 (stereo not given),13.3%,11.2%,17.7%,46%,43.5%,20.6%,36%,1.51% (active),5.72% (active),8.74% (active)
O=C(COc1ccc(-c2nc3ccccc3[nH]2)cc1)N=Nc1c(O)[nH]c2ccc(Cl)cc12,11.2%,57.4%,11.9%,104%,60.7%,103%,88%,63.7%,72.4%,107%
